According to PubChem BioAssay (NCATS):
Several values for one entry are separate records, joined by “and”; a condition that tells them apart may be missing. Identical values can stand only once. Results filed as inconclusive are left out. Activity calls are given as the source filed them. Calls come from the whole dose curve; as a rule, active = well fitted cell-killing curve with a large enough effect; inconclusive = small, poorly fitted or top-dose-only effect, or effect the other way; inactive = no such curve, though single readings can be large or run the other way.
Potency is the fitted concentration of half-maximal effect.

Test: Viability qHTS for spleen associated tyrosine kinase inhibitor (SYKi) naive MV4-11 cells (AID 1963823); note: nearly all actives have a fitted effect of over 40% in size
Details: MV4-11 AML viability, CellTiter-Glo luminescence, 72 h; series mostly up to 45 µM; viability (% of control): at the top concentration
Description: Department of Medicine, Hematology/Oncology
University Hospital Frankfurt, Germany.
Trials have shown promising clinical activity of the selective SYK inhibitor entospletinib in patients with high expressing HOXA9/MEIS1 acute leukemias. As the development of resistance mechanisms is a common problem in the use of targeted drugs, we performed a chemical library screen to identify drug sensitivities in SYK inhibitor resistant AML cells. […] Glucocorticoids are potent immunosuppressants which work in part by inhibiting the transcription of cytokine genes.
Described herein is a viability screen to look for activity in the SYK inhibitor naive cell line against four NCATS compound libraries (MIPE 5.0, NPC, NPACT, and Kinase) totaling 11372 compounds. Active hits were reacquired for confirmation and further secondary assay testing.
SEQUENCE No. (e.g., 1, 2, 3, etc.); […] (e.g., Cells, Incubation, Reagent, etc.); VALUE; DESCRIPTION.
1; Media; 2uL; white, solid-bottom Corning assay plate.
2; Compounds; 23nL; Echo acoustic dispenser.
3; Cell; 5uL; 500 cells per well.
4: Incubation; 72hr; 37 C, 5% CO2, 95% humidity.
5; Reagent; 3uL; CellTiter-Glo reagent (Promega).
6; Incubation; 10min; room temperature.
7; Detection; Luminescence; ViewLux plate reader (PerkinElmer).
NOTES (numbers refer to Sequence numbers above
1. Quantitative high-throughput screening (qHTS) of small molecule compounds was conducted on naive SYKi MV4-11 cell line.
2. Twenty-three nanoliter of small molecule compounds were added to each assay plates using the Echo acoustic dispenser (Beckman Coulter).
3. Cells were seeded into the assay plates at a final density of 500 cells in 5uL of media per well using the Multi-drop Combi dispenser.
4. Plates were covered with stainless steel gasketed lids and incubated for 72 hours at standard cell culture conditions.
5. Viability was assessed by adding 3uL of CellTiter-Glo detection reagent (Promega).
6. Plates were covered with gasket lids and incubated for 10 minutes at room temperature.
7. Luminescence was measured on a ViewLux plate reader (PerkinElmer).
For `COC(=O)C1=COC(OC2OC(CO)C(O)C(O)C2O)C2C1CC(OC(=O)C(O)CC(=O)O)C2C` (stereo not given), the “viability (% of control)” value was 88.5% [at 17.3 µM] (inactive).
With `COc1cccc2c1C(=O)c1c(O)c3c(c(O)c1C2=O)C[C@@](O)(C(=O)CO)C[C@@H]3O[C@H]1C[C@H](N)[C@@H](O)[C@H](C)O1` the Potency was 0.0661 µM (active).
In the case of `CN(C)CCCOc1nn(Cc2ccccc2)c2ccccc12`, the “viability (% of control)” value is reported as 81.1% (inactive).
In the case of `C[N+]1(C)CCC(=C(c2ccccc2)c2ccccc2)CC1`, the “viability (% of control)” value is reported as 70% (inactive).
In the case of `CCO[C@@H]1O[C@H](C(COCc2ccccc2)OCc2ccccc2)[C@H](OCc2ccccc2)[C@H]1O` (stereo not given in full), the Potency is reported as 15 µM (active).
With `Cc1[nH]nc2ncc(C(=O)N3CCC[C@H]3c3ccc(Cl)cc3)cc12` the Potency was 5.25 µM (active).
With `COC(=O)c1ccc([C@H]2c3[nH]c4ccccc4c3C[C@H](C(=O)OC)N2C(=O)CCl)cc1` the Potency was 0.235 µM (active).
With `C/C(=N\NC(=O)c1cccc(S(=O)(=O)N2CCOCC2)c1)c1cc(Cl)ccc1O` the Potency was 0.525 µM (active).
In the case of `COC(=O)c1ccccc1O[C@@H]1O[C@H](CO[C@@H]2OC[C@@H](O)[C@H](O)[C@H]2O)[C@@H](O)[C@H](O)[C@H]1O`, the “viability (% of control)” value is reported as 89.3% [at 17.3 µM] (inactive).
With `CCN1CCC(n2cc(CNc3cc(Cl)c4ncc(C#N)c(Nc5ccc(F)c(Cl)c5)c4c3)nn2)CC1` the Potency was 13 µM (active).
With `COc1cc2nc(N3CCN(C(=O)c4ccco4)CC3)nc(N)c2cc1OC` the Potency was 10.3 µM (active).
In the case of `CCc1ccc(C(=O)Nc2cc(CN3CCN(C)CC3)cc(C(F)(F)F)c2)cc1C#Cc1cnc2ccnn2c1`, the Potency is reported as 2.59 µM (active) and 2.06 µM (active).
In the case of `CO[C@H]1O[C@@H]2O[C@@]3(C)CC[C@H]4[C@H](C)CC[C@@H]([C@H]1C)[C@@]24OO3`, the Potency is reported as 1.32 µM (active).
With `COc1cc(O)cc(C)c1C(=O)OC1C(CO)OC(n2ccc(=O)[nH]c2=O)C1OC(C)=O` (stereo not given) the Potency was 5.63 µM (active).
For `COC(=O)N1CC2(CC2)C[C@H](C(=O)NO)[C@H]1C(=O)N1CCN(c2ccccc2)CC1`, the “viability (% of control)” value was 73% (inactive).
For `C#Cc1cnc2[nH]c(=O)n(C(CC)CC)c2n1`, the “viability (% of control)” value was 74.7% (inactive).
With `C[C@]1(O)CC[C@@H]2C(C(=O)O)=CO[C@@H](O[C@@H]3O[C@H](COC(=O)c4ccc(O)cc4)[C@@H](O)[C@H](O)[C@H]3O)[C@@H]21` the “viability (% of control)” value was 89.5% [at 17.3 µM] (inactive).
For `O=C1NC(=O)C(c2ccccc2)(c2ccccc2)N1`, the “viability (% of control)” value was 36.4% (inactive).
For `CC1(C)C=Cc2c(ccc3c2N=C2C(C)(C)[C@@H]4C[C@]56CCCN5C(=O)[C@@]4(C[C@]23O)NC6=O)O1`, the “viability (% of control)” value was 69.5% [at 17.3 µM] (inactive).
In the case of `O=C(/C=C/c1ccc(O)cc1)OC[C@]12O[C@H]1[C@@H](O)[C@@H]1C=CO[C@@H](O[C@@H]3O[C@H](CO)[C@@H](O)[C@H](O)[C@H]3O)[C@@H]12`, the “viability (% of control)” value is reported as 84.5% [at 17.3 µM] (inactive).
In the case of `CN(C)CCN(Cc1ccccc1)c1ccccn1`, the “viability (% of control)” value is reported as 59.9% (inactive).
For `CCOc1nc2c(N)ncnc2n1CC`, the “viability (% of control)” value was 51.1% (inactive).
In the case of `CN(C)C/C=C/C(=O)Nc1cccc(C(=O)Nc2ccc(Nc3nccc(-c4cccnc4)n3)cc2)c1`, the Potency is reported as 0.184 µM (active).
In the case of `CN(C)c1ccc2cc(C(=O)N[C@@H](CCCN=C(N)CCl)C(=O)NCc3ccccc3)ccc2c1`, the Potency is reported as 5.25 µM (active).
With `CN(C)c1ccc(-c2nc3ncc(Cl)c(N4CCN(CC(=O)Nc5nccs5)CC4)c3[nH]2)cc1` the Potency was 0.257 µM (active).
In the case of `CC(C)[C@H](CO)Nc1nc(Nc2cccc(Cl)c2)c2ncn(C(C)C)c2n1`, the Potency is reported as 2.59 µM (active).
For `COc1c(OCCCN2CCOCC2)ccc2c3n(c(=NC(=O)c4cnc(N)nc4)nc12)CCN3`, the Potency was 47.3 nM (active) and 53.9 nM (active).
For `O=C1NC(=O)/C(=C\c2ccc(-c3ccc(F)cc3)o2)S1`, the Potency was 14.8 µM (active).
In the case of `C=C1C(=O)OC2/C=C(\CO)CC/C=C(\C=O)C(OC)C(OC(=O)C(C)CC)C12` (stereo not given), the Potency is reported as 10 µM (active).
For `CC(C)=CCNc1ncnc2c1ncn2[C@@H]1O[C@H](CO)[C@@H](O)[C@H]1O`, the Potency was 0.82 µM (active).
With `Nc1ccc(C(=O)Oc2ccccc2)c(O)c1` the “viability (% of control)” value was 65.2% (inactive).
In the case of `Nc1cc(-c2ccncc2)c[nH]c1=O`, the “viability (% of control)” value is reported as 98.5% (inactive).
For `NS(=O)(=O)c1cc2c(cc1Cl)NC(CSCc1ccccc1)=NS2(=O)=O`, the “viability (% of control)” value was 70.2% (inactive).
In the case of `CCn1nnc2c(N3CCOCC3)nc(-c3ccc(NC(=O)Nc4ccc(C(=O)N5CCN(C)CC5)cc4)cc3)nc21`, the Potency is reported as 20.6 nM (active) and 46.8 nM (active).
For `COC(=O)C1=CO[C@@H](O[C@@H]2O[C@H](CO)[C@@H](O)[C@H](O)[C@H]2O)C2C1C(=O)C[C@H]2C` (stereo not given in full), the “viability (% of control)” value was 79.4% (inactive).
With `CCn1c(-c2nonc2N)nc2c(C#CC(C)(C)O)ncc(OC[C@H]3CCCNC3)c21` the Potency was 16.6 µM (active).
With `Cc1[nH]nc(C(F)(F)F)c1Cc1sc2c(c1C(=O)N1C[C@](C)(O)CO1)c(=O)n(C)c(=O)n2C(C)C` the “viability (% of control)” value was 61.3% (inactive).
With `COc1ccc2c(c1)C=C1Cn3c-2c(C2CCCCC2)c2ccc(cc23)C(=O)NS(=O)(=O)N(C)CCOCCN(C)C1=O` the Potency was 16.4 µM (active).
For `O=C1NC(Cc2ccccc2)C(=O)N2CCCC12` (stereo not given), the “viability (% of control)” value was 67.3% (inactive).
In the case of `C[C@@]1(C(=O)Nc2ccc(F)nc2)CCCN1c1nc(Nc2cc(C3CC3)[nH]n2)c2cccn2n1`, the Potency is reported as 1.46 µM (active).
